Data published in PubChem BioAssay AID720513 (Broad Institute, 2013).
Screen size: about 2,100 compounds; about 480 (23%) were called active. Not shown: some 5% with an inconclusive outcome.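 Rule for the calls: active = fitted curve reaches 40% activation at or below the top valid concentration, in every replicate test; inconclusive = replicate tests disagree on the call; inactive = the rest, including activity in the opposite direction.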 Only a sample is shown. Results with a measured potency or affinity are listed apart.

Experiment: PGC1a acetylation increase, cellular AlphaLISA – cell-based, cherry-picked samples, set 6, dose response (AID 720513);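 note: cells made to overexpress flag tagged PGC1a plus GCN5 acetyltransferase by viral infection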
Settings: U2OS PGC1a acetylation AlphaLISA, overnight, 0 = neutral, -100 = inhibitor control; series mostly up to 19.5 µM

outcome, inactive:
O=C(Nc1nc2c(s1)CN(Cc1ccccc1)CC2)c1c(F)cccc1F
COc1ccc(-c2[nH]ncc2CN(C)C(C)c2ccon2)cc1F (configuration not stated)
COc1cccc(-n2c(-c3cccc(S(=O)(=O)N(C)C)c3)n[nH]c2=S)c1
COc1ccc(OC)c(-n2c(-c3ccc(C)cc3)n[nH]c2=S)c1
Cc1ccc(S(=O)(=O)Nc2ccccc2C(=O)NCc2cccnc2)cc1
COc1cccc(S(=O)(=O)N[C@H]2CC[C@H](CC(=O)NCc3ccc(F)cc3)O[C@@H]2CO)c1
CCC(C)C(NC(=O)C1CCC(C)CC1)C(=O)NCc1cccnc1 (configuration not stated)
COc1cccc(Cn2c(NCc3cccnc3)nc3c2c(=O)n(C)c(=O)n3C)c1
COc1ccc2nc(NCc3cccnc3)sc2c1
CCn1cc(C(=O)NCc2cccnc2)c2cc(OC)c(OC)cc2c1=O
C[C@H]1CN([C@@H](C)CO)C(=O)c2cc(C3=CCCC3)cnc2O[C@@H]1CN(C)C(=O)c1cccnc1
Cc1ccccc1S(=O)(=O)N[C@H]1CC[C@H](CCn2cc(Cc3ccccc3)nn2)O[C@@H]1CO
COc1ccccc1C#Cc1ccc2c(c1)O[C@@H](CN(C)Cc1cccnc1)[C@H](C)CN([C@@H](C)CO)S2(=O)=O
CO[C@H]1CN(C)C(=O)c2cc(NS(=O)(=O)c3cn(C)cn3)ccc2OC[C@@H](C)NC[C@H]1C
CCCCN(c1ccccc1)c1ncnc(N)c1[N+](=O)[O-]
COC(=O)c1cccc(NC(=O)CSc2nnc(C)n2C)c1
COc1ccccc1Nc1nc(NCCC(C)C)nc(N)c1[N+](=O)[O-]
Cn1nnnc1Sc1ncnc2scc(-c3cccc(S(C)(=O)=O)c3)c12
Cc1ccc(C)c(S(=O)(=O)N(C(=O)c2ccncc2)c2ccc(OC(=O)c3ccncc3)cc2)c1
C=CCNC(=O)c1cnn(-c2ccccc2)c1-c1ccccc1
CO[C@@H]1CN(C)C(=O)c2ccc(NC(C)=O)cc2OC[C@@H](C)N(C(=O)Cc2cccnc2)C[C@@H]1C
O=C(Cn1ncc(Cl)c(Cl)c1=O)NCC1CCCCC1
C[C@@H]1CN([C@H](C)CO)C(=O)Cc2cc(NC(=O)CCC(F)(F)F)ccc2O[C@H]1CN(C)S(C)(=O)=O
CCOC(=O)C1=C(Nc2ccccc2)OCC1=O
CC1=CCC2C(=O)N(c3cccc(C(=O)NCc4ccccc4)c3)C(=O)C2C1 (configuration not stated)
O=C(NCc1cccnc1)/C(=C/c1ccc(-c2ccc(Cl)cc2)o1)S(=O)(=O)c1ccccc1
Cc1ccc(S(=O)(=O)Nc2cccc3c2O[C@H](CN(C)Cc2ccc(Cl)c(Cl)c2)[C@@H](C)CN([C@@H](C)CO)C3=O)cc1
CN(C)c1nc(SCCOC(=O)COc2ccc(Cl)cc2Cl)nc(N(C)C)n1
CCCc1cc(=O)oc2cc(C)cc(O)c12
CC(=O)Nc1ccc2c(CSc3nncs3)cc(=O)oc2c1
COC(=O)[C@]1(Cc2ccccc2)N=C(c2ccc(OCCCO)cc2)O[C@@H]1c1ccccc1CN=[N+]=[N-]
O=[N+]([O-])c1cc(F)c2cccnc2c1O
Cc1ccc2[nH]c3ccccc3c(=O)c2c1
CCN(CC(=O)Nc1ccccc1C(F)(F)F)C(=O)CCSc1ccc(F)cc1
O=C(NCc1cccnc1)C1CC(=O)N(C2CCCCC2)C1 (configuration not stated)
O=C(CCNNC(=O)c1ccncc1)NCc1ccccc1
O=C(NCc1cccnc1)/C(=C\c1ccc(-c2cccc(Cl)c2)o1)S(=O)(=O)c1ccccc1
O=C(NCc1cccnc1)/C(=C\c1ccc(-c2ccc(Cl)c(Cl)c2)o1)S(=O)(=O)c1ccccc1
O=C(Cc1ccccn1)NCC[C@H]1CC[C@@H](NC(=O)Nc2ccc(C(F)(F)F)cc2)[C@@H](CO)O1
O=C(NC1=NCCS1)C1CC(=O)N(c2ccccc2)C1 (configuration not stated)
O=C(Nc1cccc2[nH]ncc12)c1ccc(F)cc1
O=C(C[C@@H]1CC[C@@H](NC(=O)C2CCC2)[C@H](CO)O1)NCC1CC1
CCC(=O)Nc1ccc(C(=O)COC(=O)c2sc(C)nc2C)cc1
CC(C)C[C@H]1CNC(=S)N1CC1CCCN1C[C@H](Cc1ccccc1)N1C[C@H](Cc2ccc(O)cc2)N(CC2CCCCCC2)C1=S (some centres not stated)
CC(N=C1NS(=O)(=O)c2ccccc21)C(=O)NCCCc1ccccc1 (configuration not stated)
CCOc1ccc2nc(NCCNC(=O)Nc3ccccc3)c(C#N)cc2c1
Cc1ccccc1OCC(O)CNC1CCC(NCC(O)COc2ccccc2C)CC1 (configuration not stated)
C[C@H](CO)N1C[C@H](C)[C@H](CN(C)C(=O)CN(C)C)Oc2cc(-c3cncnc3)ccc2S1(=O)=O
CCN1CCN(Cc2ccc(NC(=O)c3cc(NC(=O)c4cncc(-c5ccc(C#N)cc5)c4)cc(OC)c3)cc2C(F)(F)F)CC1
COc1ccc(OCCc2nnc(N)s2)cc1
CN(NC(=O)c1ccccc1F)c1nc(C(F)(F)F)nc2ccccc12
C[C@@H](C(=O)Nc1nc2ccc(F)cc2s1)N1C(=O)C2CC=CCC2C1=O (some centres not stated)
C[C@@H]1CN([C@H](C)CO)S(=O)(=O)c2ccc(C#CC3CCCC3)cc2O[C@H]1CN(C)C
O=C(NCC1CC1)Nc1ccccc1F
C/C=C/c1ccc2c(c1)O[C@@H](CN(C)C(=O)NC(C)C)[C@H](C)CN([C@H](C)CO)S2(=O)=O
COc1cccc(-c2ccc(C3[C@@H]4CN(Cc5cccc(F)c5)C[C@H]3N4)cc2)c1 (some centres not stated)
COc1ccccc1CN1C[C@@H]2N[C@H](C1)C2c1ccc(-c2ccccc2)cc1 (some centres not stated)
COc1ccc(-c2ccc(C3[C@@H]4CN(Cc5ccccn5)C[C@H]3N4)cc2)cc1 (some centres not stated)
COc1cc(CN2C[C@@H]3N[C@H](C2)C3c2ccc(-c3cccc(OC)c3)cc2)cc(OC)c1 (some centres not stated)
Fc1ccc(-c2ccc(C3[C@@H]4CN(Cc5ccccc5)C[C@H]3N4)cc2)cc1 (some centres not stated)
Fc1cccc(CN2C[C@@H]3N[C@H](C2)C3c2ccc(-c3ccccc3)cc2)c1 (some centres not stated)
Cc1cccc(-c2ccc(C3[C@@H]4CN(Cc5cccc(F)c5)C[C@H]3N4)cc2)c1 (some centres not stated)
